# Data as given in PubChem BioAssay AID652017 (The Scripps Research Institute Molecular Screening Center, 2013).
# Out of some 370,000 compounds screened, about 3,800 (1%) were called active. The sample as a whole holds a higher share of actives than the screen did. A number with no mark means an inactive call. No stated cut-off is given here; in the data, active means activation above about 7.8%; inactive means the rest.
# Assay: SMARCA2 (BRM) function activators, primary screen, cell-based, luminescence, high throughput (AID 652017);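 further: 0% = vehicle wells and 100% = reference activator wells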
# Details: MG213 cells, MMTV-luciferase reporter, dexamethasone, overnight; at 9.1 µM; active compounds read high
row,Structure (SMILES),activation
1,CC(=O)Nc1ccc(Nc2c3ccccc3nc3ccccc23)cc1,8.59% (active)
2,O=C(N[C@H]1CC[C@H](CC(=O)N2CCCCC2)O[C@@H]1CO)c1cccc(F)c1,8.81% (active)
3,CC(C)CC(=O)N/C(N)=N/c1nc2ccccc2s1,5.04%
4,O=C(NCC1COc2ccccc2O1)c1ccc(NC(=O)c2cc(F)ccc2F)cc1 (stereo not given),-5.67%
5,COc1ccc(C(=O)Nc2ccc(C3(C#N)CCCC3)cc2)cc1OC,1.54%
6,Cc1ccc(Nc2ccccc2N)cc1,0.3%
7,O=C(CSc1ncnc2c1nnn2Cc1ccc(F)cc1)NC1CCCC1,-2.99%
8,O=C(c1cc(C2CCCCN2S(=O)(=O)c2ccccc2)on1)N1CCOCC1 (stereo not given),-0.23%
9,C=C(C)C1CC23C(=O)C4(C(=O)c5ccccc5)C[C@@]5(C)CCC(CC2C1(C)C)(C4=O)C35OC (stereo not given in full),-5.25%
10,COc1cccc(C(=O)Nc2nc3ccc(S(C)(=O)=O)cc3s2)c1,8.68% (active)
11,CN(C)c1nc(NN)nc(Nc2ccc(F)cc2)n1,-0.18%
12,Cn1sc(=O)c2cc(S(=O)(=O)NC3CC3)ccc21,8.34% (active)
13,O=CNc1cc(-c2ccc(C(=O)N3CCOCC3)cc2)cn2c(-c3ccc(F)cc3)cnc12,-2.13%
14,Cc1ccc(S(=O)(=O)c2c[nH]c3ccc(Cl)cc3c2=O)cc1,10.9% (active)
15,COC(=O)[C@@]12CCCCC3=C1N(CCC3)C(=O)[C@H]2CC(=O)NCc1cccc2ccccc12,-2.69%
16,CC(C)CNc1cccc2c1S(=O)(=O)N(Cc1cn(Cc3ccccc3C(F)(F)F)nn1)Cc1ccccc1O2,-2.65%
17,COc1ccc(Cn2c(C)c(C)c(C#N)c2NC(=O)Nc2ccc(F)cc2)cc1,13.3% (active)
18,O=C(OC12CCCN(C1)/C(=C/c1ccccc1)C2)c1ccco1 (stereo not given),-4.02%
19,COC(=O)C[C@H]1CC[C@H]2[C@H](COc3ccc(NC(=O)C4CC4)cc3C(=O)N2C)O1,-0.29%
20,Cc1nc2ccccc2nc(=O)c1NNc1ccc([N+](=O)[O-])cc1,2.04%

row,Structure (SMILES),activation
1,Cn1nccc1/C=N\NC(=O)c1ccc(Cl)cc1,-0.88%
2,CC(C)Oc1ccc(C(=O)NCC(=O)Nc2ccc3c(c2)CCC3)cc1,5.66%
3,COC(=O)[C@]12C[C@H](CC(=O)NCc3ccc(C)o3)C(=O)N(CCC3=CCCCC3)C1=C[C@H](C(C)(C)C)O[C@@H]2C,3.47%
4,Cc1ccc(C(=O)NNC(=O)c2cccs2)cc1,9.31% (active)
5,COC(=O)[C@]12C[C@H](CC(=O)N3CCOCC3)C(=O)N(Cc3ccc(Cl)cc3Cl)C1=C[C@H](C(C)C)O[C@@H]2C1CC1,-2.82%
6,CN(C)C(=O)c1cccc(-c2cnc3c(NC=O)cc(-c4ccc(C(=O)N5CCOCC5)cc4)cn23)c1,3.31%
7,CN(C)/C=C/C(=O)c1cnc2sccn2c1=O,-3.44%
8,COP(=O)(O)CNC(=O)OCc1ccccc1,-0.59%
9,C=CC[C@]12C[C@@]3(O[C@H](c4ccc(C(F)(F)F)cc4)N=C3C[C@H](c3ccc(OC)cc3)[C@H]1C)N(C1CCN(Cc3ccccc3)CC1)C2=O,-1.14%
10,Cn1cccc1/C=N/NC(=O)c1ccc(OC(F)(F)C(F)F)cc1,8.72% (active)
11,CCN1CCC(=NNC(=O)c2ccc(C)c([N+](=O)[O-])c2)CC1,-0.87%
12,CCC(=O)Nc1ccc2c(c1)C(=O)N(C)[C@@H]1CC[C@@H](CC(=O)NCCc3ccccc3)O[C@H]1CO2,-2.13%
13,CCn1c2ccccc2c2cc(NC(=O)CSc3nnc(-c4ccccc4)n3-c3ccc(C)cc3)ccc21,-2.83%
14,CCNC(=S)N1CCN(S(=O)(=O)c2ccc(Cl)s2)CC1,-1.32%
15,CCCCCCCCN1C(=O)[C@@H](CC(=O)NCc2ccc(C)o2)C[C@@]2(C(=O)OC)C1=C[C@H](C(C)(C)C)O[C@@H]2C,-5.88%
16,O=C1CCC(C(=O)N2CCCCO2)CN1Cc1cccc(C(F)(F)F)c1 (stereo not given),-2.44%
17,CN[C@H]1C[C@H]2c3cc(N4CCOCC4)ccc3CCN2C[C@H]1[C@H](C)O,-3.84%
18,COc1ccccc1C1=Nc2cccc3cccc(c23)N1,8.11% (active)
19,Cc1ccc(-n2c(SCC(=O)N3CCC(C(=O)O)CC3)nc3ccccc3c2=O)cc1C,9% (active)
20,Cc1ccc(NC(=S)N2CCN(c3ncccn3)CC2)cc1C,2.65%

row,Structure (SMILES),activation
1,Cc1c(N=Nc2ccc(N(C)C)cc2)c(=O)n(-c2ccccc2)n1C,7.84% (active)
2,COc1ccccc1OCCNC(=O)CCNC(=O)c1ccccc1Cl,0.37%
3,C=C(C)C#CC(Cc1ccccc1)NCC1CC1 (stereo not given),-5.21%
4,Clc1ccc(Nc2ccc3ccccc3n2)cc1,5.05%
5,Cc1ccc(CN2CCCCC(NC(=O)C3CCCCC3)C2=O)cc1 (stereo not given),-2.16%
6,CCCCn1c(N)c(N(CC(C)C)C(=O)c2cccc(S(=O)(=O)N3CC(C)OC(C)C3)c2)c(=O)[nH]c1=O (stereo not given),-0.77%
7,Nn1c(SCC(=O)N2c3ccccc3Sc3ccccc32)nnc1-c1n[nH]c2c1CCC2,-2.45%
8,O=C(NC1CCC1)c1ccc(C#Cc2cccc(F)c2)c[n+]1[O-],-2.93%
9,Cc1cc(NS(=O)(=O)c2ccc(NC(=O)CSc3nnc(-c4ccc(C(C)(C)C)cc4)n3Cc3ccco3)cc2)nc(C)n1,-2%
10,COc1ccccc1C(=O)CSc1nnc(-c2ccccn2)n1-c1ccccc1,5.55%
11,O=C(Nc1cccc([N+](=O)[O-])c1)c1ccc2c(c1)OCO2,8.1% (active)
12,COc1ccc(OC)c2c(N)c(C#N)c(C(F)(F)C(F)(F)F)nc12,1.9%
13,Cc1cc(Cl)ccc1C(=O)C1CCCN(C(=O)c2ccc3c(c2)OCO3)C1 (stereo not given),0.89%
14,CCC(C)Sc1nc(C)nc2c1c(=O)n(C)c(=O)n2C (stereo not given),-1.47%
15,CC(C)(COC(=O)Nc1ccccc1)COC(=O)Nc1ccccc1,-1.85%
16,COc1ccc(-n2c(COc3ccccc3)nnc2SCC(=O)Nc2ccc3c(c2)OCO3)cc1,-4.96%
17,COc1cccc(Cn2cc(COC(=O)Nc3ccc(F)cc3)nn2)c1,-0.28%
18,CC(=O)N1CCc2cc(S(=O)(=O)NCCC(=O)N3CCCC3)ccc21,-4.7%
19,CC1CCCCN1C(=S)NCc1ccccc1 (stereo not given),8.25% (active)
20,Cc1ccc(C(=O)N(Cc2ccccn2)CC2CCCO2)cc1 (stereo not given),-2.73%
